Structures can show the parent of a compound that is named as a salt.
Experiments:
Conditions in all cases: treatment time: 24 h
WPMY1-GM130-SQSTM1 [1] = assay: lowest phenotypically active concentration; higher = less potent
Method in brief: (§1)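 Each of fifteen gene-edited A549, HepG2 and WPMY1 reporter lines, marked with BFP for segmentation and GFP and RFP/FusionRed, was treated in four wells at 0.3, 1, 3 or 9 µM for 24 h prior to live imaging. Normalisation of per-well live-cell features used solvent control wells. Deviation needed ≥3 of 4 wells beyond the 95th percentile of control Euclidean distances, and reproducibility needed a median replicate Pearson correlation above the 95th percentile of non-replicates. Both were required for phenotypic activity.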

A549-ACTB-RAB5A = assay: phenotypically active (imaging signature differs from DMSO and reproducible) at any of 0.3-9 uM (binary (1 = active, 0 = inactive)); higher = active
Method in brief: as §1

A549-CANX-COX4 = assay: as above
Method in brief: as §1

A549-GM130-SQSTM1 = assay: as above
Method in brief: as §1

A549-TP53BP1-CLTA = assay: as above
Method in brief: as §1

A549-TUBA1B-RELA = assay: as above
Method in brief: as §1

HepG2-ACTB-RAB5A = assay: as above
Method in brief: as §1

HepG2-CANX-COX4 = assay: as above
Method in brief: as §1

HepG2-GM130-SQSTM1 = assay: as above
Method in brief: as §1

HepG2-TP53BP1-CLTA = assay: as above
Method in brief: as §1

HepG2-TUBA1B-RELA [2] = assay: as above
Method in brief: as §1

WPMY1-ACTB-RAB5A = assay: as above
Method in brief: as §1

WPMY1-CANX-COX4 = assay: as above
Method in brief: as §1

WPMY1-GM130-SQSTM1 [3] = assay: as above
Method in brief: as §1

WPMY1-TP53BP1-CLTA = assay: as above
Method in brief: as §1

WPMY1-TUBA1B-RELA = assay: as above
Method in brief: as §1

HepG2-TUBA1B-RELA [4] = assay: lowest phenotypically active concentration; higher = less potent
Method in brief: as §1

COC(=O)C1=C(C)NC(C)=C(C(=O)OCCN(C)Cc2ccccc2)C1c1cccc([N+](=O)[O-])c1 (stereo not drawn) [nicardipine]
active: phenotypically active (WPMY1-GM130-SQSTM1 [3]) 1
inactive: phenotypically active (A549-ACTB-RAB5A) 0 | phenotypically active (A549-CANX-COX4) 0 | phenotypically active (A549-GM130-SQSTM1) 0 | phenotypically active (A549-TP53BP1-CLTA) 0 | phenotypically active (A549-TUBA1B-RELA) 0 | phenotypically active (HepG2-ACTB-RAB5A) 0 | phenotypically active (HepG2-CANX-COX4) 0 | phenotypically active (HepG2-GM130-SQSTM1) 0 | phenotypically active (HepG2-TP53BP1-CLTA) 0 | phenotypically active (HepG2-TUBA1B-RELA [2]) 0 | phenotypically active (WPMY1-ACTB-RAB5A) 0 | phenotypically active (WPMY1-CANX-COX4) 0 | phenotypically active (WPMY1-TP53BP1-CLTA) 0 | phenotypically active (WPMY1-TUBA1B-RELA) 0
9 µM: lowest phenotypically active concentration (WPMY1-GM130-SQSTM1 [1])

Cc1cc2c(s1)Nc1ccccc1N=C2N1CCN(C)CC1 [Olanzapine]
inactive: phenotypically active (A549-ACTB-RAB5A) 0 | phenotypically active (A549-CANX-COX4) 0 | phenotypically active (A549-GM130-SQSTM1) 0 | phenotypically active (A549-TP53BP1-CLTA) 0 | phenotypically active (A549-TUBA1B-RELA) 0 | phenotypically active (HepG2-ACTB-RAB5A) 0 | phenotypically active (HepG2-CANX-COX4) 0 | phenotypically active (HepG2-GM130-SQSTM1) 0 | phenotypically active (HepG2-TP53BP1-CLTA) 0 | phenotypically active (WPMY1-ACTB-RAB5A) 0 | phenotypically active (WPMY1-CANX-COX4) 0 | phenotypically active (WPMY1-GM130-SQSTM1 [3]) 0 | phenotypically active (WPMY1-TP53BP1-CLTA) 0 | phenotypically active (WPMY1-TUBA1B-RELA) 0
active: phenotypically active (HepG2-TUBA1B-RELA [2]) 1
9 µM: lowest phenotypically active concentration (HepG2-TUBA1B-RELA [4])

C=C[C@H]1CN2CC[C@H]1C[C@@H]2[C@@H](O)c1ccnc2ccc(OC)cc12 [Quinidine hydrochloride monohydrate]
inactive: phenotypically active (A549-ACTB-RAB5A) 0 | phenotypically active (A549-CANX-COX4) 0 | phenotypically active (A549-GM130-SQSTM1) 0 | phenotypically active (A549-TUBA1B-RELA) 0 | phenotypically active (HepG2-ACTB-RAB5A) 0 | phenotypically active (HepG2-CANX-COX4) 0 | phenotypically active (HepG2-GM130-SQSTM1) 0 | phenotypically active (HepG2-TUBA1B-RELA [2]) 0 | phenotypically active (WPMY1-ACTB-RAB5A) 0 | phenotypically active (WPMY1-CANX-COX4) 0 | phenotypically active (WPMY1-GM130-SQSTM1 [3]) 0 | phenotypically active (WPMY1-TUBA1B-RELA) 0

O=C1C=C(O)C(=O)c2ccccc21 [2-Hydroxy-[1,4]naphthoquinone]
inactive: phenotypically active (A549-ACTB-RAB5A) 0 | phenotypically active (A549-CANX-COX4) 0 | phenotypically active (A549-GM130-SQSTM1) 0 | phenotypically active (A549-TP53BP1-CLTA) 0 | phenotypically active (A549-TUBA1B-RELA) 0 | phenotypically active (HepG2-ACTB-RAB5A) 0 | phenotypically active (HepG2-CANX-COX4) 0 | phenotypically active (HepG2-GM130-SQSTM1) 0 | phenotypically active (HepG2-TP53BP1-CLTA) 0 | phenotypically active (HepG2-TUBA1B-RELA [2]) 0 | phenotypically active (WPMY1-ACTB-RAB5A) 0 | phenotypically active (WPMY1-CANX-COX4) 0 | phenotypically active (WPMY1-TP53BP1-CLTA) 0 | phenotypically active (WPMY1-TUBA1B-RELA) 0
active: phenotypically active (WPMY1-GM130-SQSTM1 [3]) 1
≤ 0.3 µM: lowest phenotypically active concentration (WPMY1-GM130-SQSTM1 [1])

CC(C)Cc1ccc(C(C)C(=O)O)cc1 (stereo not drawn) [ibuprofen]
inactive: phenotypically active (A549-ACTB-RAB5A) 0 | phenotypically active (A549-CANX-COX4) 0 | phenotypically active (A549-GM130-SQSTM1) 0 | phenotypically active (A549-TUBA1B-RELA) 0 | phenotypically active (HepG2-ACTB-RAB5A) 0 | phenotypically active (HepG2-CANX-COX4) 0 | phenotypically active (HepG2-GM130-SQSTM1) 0 | phenotypically active (HepG2-TUBA1B-RELA [2]) 0 | phenotypically active (WPMY1-ACTB-RAB5A) 0 | phenotypically active (WPMY1-CANX-COX4) 0 | phenotypically active (WPMY1-GM130-SQSTM1 [3]) 0 | phenotypically active (WPMY1-TUBA1B-RELA) 0

C=C[C@H]1C[N@@]2CC[C@H]1C[C@@H]2[C@@H](O)c1ccnc2ccc(OC)cc12 [quinidine]
inactive: phenotypically active (A549-ACTB-RAB5A) 0 | phenotypically active (A549-CANX-COX4) 0 | phenotypically active (A549-GM130-SQSTM1) 0 | phenotypically active (A549-TUBA1B-RELA) 0 | phenotypically active (HepG2-ACTB-RAB5A) 0 | phenotypically active (HepG2-CANX-COX4) 0 | phenotypically active (HepG2-GM130-SQSTM1) 0 | phenotypically active (HepG2-TUBA1B-RELA [2]) 0 | phenotypically active (WPMY1-ACTB-RAB5A) 0 | phenotypically active (WPMY1-CANX-COX4) 0 | phenotypically active (WPMY1-GM130-SQSTM1 [3]) 0 | phenotypically active (WPMY1-TUBA1B-RELA) 0

OC(CCN1CCCCC1)(c1ccccc1)C1CCCCC1 (stereo not drawn) [trihexyphenidyl]
inactive: phenotypically active (A549-CANX-COX4) 0 | phenotypically active (A549-TP53BP1-CLTA) 0 | phenotypically active (HepG2-ACTB-RAB5A) 0 | phenotypically active (HepG2-CANX-COX4) 0 | phenotypically active (HepG2-GM130-SQSTM1) 0 | phenotypically active (HepG2-TP53BP1-CLTA) 0 | phenotypically active (HepG2-TUBA1B-RELA [2]) 0 | phenotypically active (WPMY1-ACTB-RAB5A) 0 | phenotypically active (WPMY1-CANX-COX4) 0 | phenotypically active (WPMY1-GM130-SQSTM1 [3]) 0 | phenotypically active (WPMY1-TP53BP1-CLTA) 0 | phenotypically active (WPMY1-TUBA1B-RELA) 0

COc1ccc(Cn2ccc3ccc(C(=O)NO)cc32)cc1
active: phenotypically active (WPMY1-GM130-SQSTM1 [3]) 1
3 µM: lowest phenotypically active concentration (WPMY1-GM130-SQSTM1 [1])
inactive: phenotypically active (A549-ACTB-RAB5A) 0 | phenotypically active (A549-CANX-COX4) 0 | phenotypically active (A549-GM130-SQSTM1) 0 | phenotypically active (A549-TP53BP1-CLTA) 0 | phenotypically active (A549-TUBA1B-RELA) 0 | phenotypically active (HepG2-ACTB-RAB5A) 0 | phenotypically active (HepG2-CANX-COX4) 0 | phenotypically active (HepG2-GM130-SQSTM1) 0 | phenotypically active (HepG2-TP53BP1-CLTA) 0 | phenotypically active (HepG2-TUBA1B-RELA [2]) 0 | phenotypically active (WPMY1-ACTB-RAB5A) 0 | phenotypically active (WPMY1-CANX-COX4) 0 | phenotypically active (WPMY1-TP53BP1-CLTA) 0 | phenotypically active (WPMY1-TUBA1B-RELA) 0

Fc1ccc(Cl)cc1-c1nc(Nc2ccncc2)c2nccnc2n1
inactive: phenotypically active (A549-ACTB-RAB5A) 0 | phenotypically active (A549-CANX-COX4) 0 | phenotypically active (A549-GM130-SQSTM1) 0 | phenotypically active (A549-TP53BP1-CLTA) 0 | phenotypically active (A549-TUBA1B-RELA) 0 | phenotypically active (HepG2-ACTB-RAB5A) 0 | phenotypically active (HepG2-CANX-COX4) 0 | phenotypically active (HepG2-GM130-SQSTM1) 0 | phenotypically active (HepG2-TP53BP1-CLTA) 0 | phenotypically active (HepG2-TUBA1B-RELA [2]) 0 | phenotypically active (WPMY1-ACTB-RAB5A) 0 | phenotypically active (WPMY1-CANX-COX4) 0 | phenotypically active (WPMY1-GM130-SQSTM1 [3]) 0 | phenotypically active (WPMY1-TUBA1B-RELA) 0
active: phenotypically active (WPMY1-TP53BP1-CLTA) 1

CN(CCOc1ccc(NS(C)(=O)=O)cc1)CCc1ccc(NS(C)(=O)=O)cc1 [dofetilide]
inactive: phenotypically active (A549-ACTB-RAB5A) 0 | phenotypically active (A549-CANX-COX4) 0 | phenotypically active (A549-GM130-SQSTM1) 0 | phenotypically active (A549-TUBA1B-RELA) 0 | phenotypically active (HepG2-ACTB-RAB5A) 0 | phenotypically active (HepG2-CANX-COX4) 0 | phenotypically active (HepG2-GM130-SQSTM1) 0 | phenotypically active (HepG2-TUBA1B-RELA [2]) 0 | phenotypically active (WPMY1-ACTB-RAB5A) 0 | phenotypically active (WPMY1-CANX-COX4) 0 | phenotypically active (WPMY1-GM130-SQSTM1 [3]) 0 | phenotypically active (WPMY1-TUBA1B-RELA) 0

Nc1nc(N)nc(-c2cc(Cl)ccc2Cl)n1 [Irsogladine maleate]
inactive: phenotypically active (A549-CANX-COX4) 0 | phenotypically active (A549-TP53BP1-CLTA) 0 | phenotypically active (HepG2-ACTB-RAB5A) 0 | phenotypically active (HepG2-CANX-COX4) 0 | phenotypically active (HepG2-GM130-SQSTM1) 0 | phenotypically active (HepG2-TP53BP1-CLTA) 0 | phenotypically active (HepG2-TUBA1B-RELA [2]) 0 | phenotypically active (WPMY1-ACTB-RAB5A) 0 | phenotypically active (WPMY1-CANX-COX4) 0 | phenotypically active (WPMY1-GM130-SQSTM1 [3]) 0 | phenotypically active (WPMY1-TP53BP1-CLTA) 0 | phenotypically active (WPMY1-TUBA1B-RELA) 0

CC(C)NCC(O)COc1cccc2ccccc12 (stereo not drawn) [propranolol]
inactive: phenotypically active (A549-CANX-COX4) 0 | phenotypically active (A549-TP53BP1-CLTA) 0 | phenotypically active (HepG2-ACTB-RAB5A) 0 | phenotypically active (HepG2-CANX-COX4) 0 | phenotypically active (HepG2-GM130-SQSTM1) 0 | phenotypically active (HepG2-TP53BP1-CLTA) 0 | phenotypically active (HepG2-TUBA1B-RELA [2]) 0 | phenotypically active (WPMY1-ACTB-RAB5A) 0 | phenotypically active (WPMY1-CANX-COX4) 0 | phenotypically active (WPMY1-GM130-SQSTM1 [3]) 0 | phenotypically active (WPMY1-TP53BP1-CLTA) 0 | phenotypically active (WPMY1-TUBA1B-RELA) 0
